# Source: PubChem BioAssay (several laboratories)
# MPTP block = blocks calcium-induced mitochondrial swelling; isolated mouse mitochondria, Ca2+ swelling absorbance, 30 min; inhibition, % at 10 µM; 1.4% of 360,000 active;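 active = inhibition of 50% or more, scaled per plate between neutral and stimulator controls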;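 note: 0% = DMSO wells given calcium and 100% = 1 mM EGTA wells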
# CRFR2-BP antag = CRF-BP/CRF-R2 complex antagonism; inhibition, % at 11.8 µM; HEK293 CRF-R2/CRF-BP, CRF-induced calcium fluorescence; 0.59% of 350,000 active;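 active = inhibition of the ligand-induced calcium signal above about 50% at the single tested concentration, limit read from the data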
# ANO1 activ = mouse TMEM16A channel activation, primary screen | B-score at 10 µM | Q8BHY3 | 0.3% of 340,000 active | HEK293 TMEM16A/YFP-H148Q/I152L, iodide quench fluorescence; stronger effect = lower value | AID 623877;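 active = fluorescence-ratio B-score plate-corrected deviation score at least 3 library SD below zero, with starting fluorescence score within 5 deviations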;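 note: channel opened by trigger with iodide after compound preincubation; score built on the fluorescence ratio of max minus min over baseline; more negative score means more quench and so TMEM16A activation or potentiation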
# Target sequence (Q8BHY3 whole entry, looked up): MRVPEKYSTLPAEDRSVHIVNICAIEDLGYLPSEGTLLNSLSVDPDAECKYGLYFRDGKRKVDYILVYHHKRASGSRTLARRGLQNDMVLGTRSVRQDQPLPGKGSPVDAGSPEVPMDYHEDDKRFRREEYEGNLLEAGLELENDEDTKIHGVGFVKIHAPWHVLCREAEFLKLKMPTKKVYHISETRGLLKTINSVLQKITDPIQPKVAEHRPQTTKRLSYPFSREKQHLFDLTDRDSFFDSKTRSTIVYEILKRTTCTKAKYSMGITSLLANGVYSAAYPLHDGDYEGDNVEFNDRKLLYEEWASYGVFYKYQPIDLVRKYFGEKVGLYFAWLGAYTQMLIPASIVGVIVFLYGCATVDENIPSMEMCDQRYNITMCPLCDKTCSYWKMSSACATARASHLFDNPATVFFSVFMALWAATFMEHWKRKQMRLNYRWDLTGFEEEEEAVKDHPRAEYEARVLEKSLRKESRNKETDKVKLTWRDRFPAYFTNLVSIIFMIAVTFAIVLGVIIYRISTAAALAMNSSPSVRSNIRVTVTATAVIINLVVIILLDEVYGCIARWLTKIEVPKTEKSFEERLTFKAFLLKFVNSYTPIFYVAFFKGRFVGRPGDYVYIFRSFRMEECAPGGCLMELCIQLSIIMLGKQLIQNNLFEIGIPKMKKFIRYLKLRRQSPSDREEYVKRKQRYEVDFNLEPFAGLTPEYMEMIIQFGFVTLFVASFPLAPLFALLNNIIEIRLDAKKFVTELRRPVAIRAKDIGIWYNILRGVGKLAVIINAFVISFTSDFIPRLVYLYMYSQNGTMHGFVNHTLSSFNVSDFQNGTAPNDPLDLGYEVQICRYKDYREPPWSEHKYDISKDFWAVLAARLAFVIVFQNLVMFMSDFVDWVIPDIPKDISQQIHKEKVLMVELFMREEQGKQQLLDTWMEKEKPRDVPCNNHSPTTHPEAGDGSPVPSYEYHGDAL
# GRIN3A LBD mod = NR3A (human) ligand-binding domain modulation | NR3A LBD differential scanning fluorimetry, Tm shift; 0% = protein alone, 100% = glycine-bound protein | Tm shift relative to glycine control, % at 25 µM | 2.5% of 340,000 active;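 active = melting temperature shift of at least 10% of the positive control shift, at one fixed dose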
# TMEM16A inh = mouse TMEM16A channel inhibition, primary screen. Q8BHY3. HEK293 TMEM16A/YFP iodide influx fluorescence, ionomycin. normalized B-score (activity score, 25-100; higher = stronger inhibition) at 10 µM. 1.2% of 310,000 active. AID 588511;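 active = ratio plate-corrected score three or more library SD toward inhibition, starting fluorescence score within five deviations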;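 note: score derived from kinetic fluorescence span divided by baseline fluorescence per well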
# CRFR2-BP ag = CRF-BP/CRF-R2 complex agonism; HEK293 CRF-R2/CRF-BP, calcium dye fluorescence (FLIPR); percent of saturating CRF peptide response; activation, % at 13.2 µM; 0.46% of 350,000 active;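 active = activation of at least 50%, plus an integration ratio under a set limit after plate pattern correction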;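 note: plate controls were neutral control wells without compound for no effect and CRF at EC100 for full effect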
# * marks the source's active call; other numbers are inactive results; i = inactive; . = no result given. Rows were chosen to be rich in hits. Some 5.1% of all compounds tested hit in one or more screens of this group.
SMILES,MPTP block,CRFR2-BP antag,ANO1 activ,GRIN3A LBD mod,TMEM16A inh,CRFR2-BP ag
CCN1CCN(C(=O)CN(CC)S(=O)(=O)c2ccc3ccccc3c2)CC1,0,6,i,2,i,0
CC(C)Oc1ccc(C(=O)Nc2ccc(Cl)c(S(=O)(=O)Nc3ccc(Cl)cc3)c2)cc1,41,-8,i,20*,i,3
Cc1nc(Cl)c(C#N)cc1-c1ccccc1,1,6,i,-2,i,-3
CCN1C(C)=CC(=O)[C@@H](O)[C@H]1c1ccccc1Br,0,-12,.,-3,.,0
COC(=O)C1=C(Nc2ccccc2NC(=O)c2ccccc2C(=O)O)CSC1,2,15,i,2,i,1
Cc1cccc(NC(=O)CN2C(=O)CCS(=O)(=O)c3ccccc32)c1C,-1,-1,i,-1,i,2
CSc1ccccc1OCc1cc(C(=O)NCC(C)Oc2cccnc2)no1 (stereo not drawn),2,4,.,.,.,-3
COc1cccc(-c2ccc3nnc(SCC(=O)N4CCCC4)n3n2)c1,0,2,-4.7*,0,i,-2
CC(C)c1ccc(NC(=O)CCc2ccccc2)cc1,1,1,i,1,i,-2
COc1ccc(NC(=O)[C@@H]2CC=C[C@@H]3CCN(C4CCCCC4)C(=O)[C@@H]32)cc1,1,-47,i,12*,i,-4
Fc1ccc(Oc2ccnc(Cl)n2)c(Cl)c1,.,53*,i,-1,i,-1
COc1ccc(CCNc2nc3ccccc3n3nnnc23)cc1OC,-2,-8,i,4,i,7
CCC(C)C(N)C(=O)N1CCCC1C(=O)NC(C(=O)O)C(C)CC (stereo not drawn),-2,6,i,-1,.,-1
O=C(CSc1cccc(C(F)(F)F)c1)Nc1ccc(N2CCOCC2)cc1,0,-8,i,1,.,-1
COc1ccc(NC(=S)NCc2cccnc2)cc1,0,92*,i,0,i,1
CN(CC(=O)Nc1ccccc1Br)C(=O)c1cccnc1Nc1cccc(C(F)(F)F)c1,1,-43,i,15*,i,3
COc1ccc2c3c(cccc13)C(=O)CC2,4,-95,i,-1,i,139*
S=C(Nc1ccc2cn[nH]c2c1)Nc1ccccc1Cl,-1,-3,i,4,i,-2
CC(=O)Nc1ccc(S(=O)(=O)Nc2nc3ccccc3nc2-n2ccc(=NC(=O)c3ccc(F)cc3)cc2)cc1,1,7,i,36*,i,17
COc1ccc(-c2c[n+]3c(n2-c2ccccc2)SCC3)cc1OC,2,-6,-29*,0,i,3
Cc1ccccc1C(=O)N1CCC(C(=O)Nc2nc3ccc(F)cc3s2)CC1,-2,-11,i,-4,25*,0
Cc1[nH]c2ccccc2c1/C=N/Nc1ccc([N+](=O)[O-])cc1,-5,-220,i,25*,i,121*
Cc1ccc2c(c1)N(C(=O)CCC(=O)NCc1ccccn1)CC(C)O2 (stereo not drawn),-2,8,i,-2,i,-1
CCOC(=O)[C@]12CCC=C1N(Cc1ccc(Cl)cc1Cl)C(=O)[C@H](CC(=O)NCC13CC4CC(CC(C4)C1)C3)C2,-1,.,.,.,.,.
Cc1cc(NC(=O)c2sc(Nc3ccc(F)c(Cl)c3)nc2N)no1,-2,-10,i,23*,i,-2
SMILES,MPTP block,CRFR2-BP antag,ANO1 activ,GRIN3A LBD mod,TMEM16A inh,CRFR2-BP ag
Cn1c(Nc2ccccc2)nc2ccccc21,1,-8,i,12*,i,-1
COc1cc2c(c(OC)c1CC=C(C)C)C[C@H](c1ccc(O)cc1O)CO2,2,-5,i,19*,i,0
O=C(CCCOc1ccc(Cl)cc1Cl)N/N=C/c1ccccc1O,34,-16,i,18*,i,-2
O=C(CSc1nc2[nH]c(=O)cc(O)c2s1)Nc1cc(Cl)cc(Cl)c1,1,2,i,5,i,0
CCOc1ccc(CCNC(=O)COC(=O)/C=C/c2ccccc2OC)cc1OCC,-1,4,i,1,i,-5
O=[N+]([O-])c1cc(F)cc(F)c1Nc1ccc(F)cc1,0,-3,i,0,.,-8
O=C(N/N=C/c1ccc(OCc2ccccc2)cc1)c1ccco1,2,-10,i,13*,i,1
CSc1ccc(/C=C/C(=O)OCC(=O)NC2CCS(=O)(=O)C2)cc1 (stereo not drawn),0,-5,i,1,.,0
CCn1ncc([N+](=O)[O-])c1C(=O)Nc1ccc(C)c(C)c1,-1,10,i,-2,i,-5
COc1ccc(C2C(C(=O)c3cccs3)=C(O)C(=O)N2c2nncs2)cc1 (stereo not drawn),2,-303,i,1,i,265*
O=C(Nc1cccc(C(F)(F)F)c1)c1cccnc1NCCO,1,-10,i,0,i,-1
CCN1CCN(C(=O)CN2C(=O)COc3ccc(C)cc32)CC1,0,0,i,-1,i,3
CC(=O)Nc1ccc(S(=O)(=O)N(CCO)Cc2ccccc2)cc1,0,2,i,1,i,0
O=c1c(/C=N\NS(=O)(=O)c2ccccc2)coc2ccc(Cl)cc12,1,-6,i,-5,100*,3
Cc1[nH]n(-c2ccccc2)c(=O)c1N=Nc1ccccc1O,4,-11,i,10*,.,14
COc1cccc(OC)c1C(=O)NNC(=O)c1cccc(COc2ccc3c(c2)CCC3)c1,-1,-34,i,-3,25*,0
Cc1cc(NS(=O)(=O)c2ccc(NC(=O)Nc3cccc(C(F)(F)F)c3)cc2)no1,-1,-7,i,22*,i,1
CC(C)[C@H](NC(=O)OC(C)(C)C)c1cc(C(=O)NCCO)c(N)s1,-2,.,.,.,.,.
Cc1ccc(C)c(NC(=O)CN(C)C(=O)c2cc3c(s2)CCCCC3)c1,35,-1,i,-1,i,-1
O=C(N/N=C/c1c[nH]c2ccccc12)c1ccc(Br)cc1,1,-4,i,30*,i,-3
COc1ccc(/C=C/c2ccc3cccc(O)c3n2)cc1Br,2,15,i,37*,i,-1
